Test results published in PubChem BioAssay AID624134 (Broad Institute, 2012).
Out of some 1,600 compounds screened, about 1,100 (69%) were called active. So high a share suggests a set chosen from earlier hits. These entries were drawn from the full list. Results with a measured potency or affinity are listed apart. Records with an inconclusive call do not appear.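 The calls were made as follows: active = signal drop with fitted half-maximal concentration no higher than twice the top valid tested concentration; inconclusive = flat curve with 30 to 70% signal loss, or poor fit; inactive = the rest, including signal rises and flat curves within 30%.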

assay: loss of viability in HepG2 cells – cell-based, CellTiter-Glo, cherry-picked, cytotoxicity control for Shn3 inhibitor project, dose response (AID 624134); settings: CellTiter-Glo ATP luminescence, 48 h; series mostly up to 35 µM; activity change, negative = cytotoxicity: at the top concentration;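 also: 0% = median of neutral control wells and -100% = median of positive control wells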

Compound | activity change, negative = cytotoxicity
Cn1cccc1Cc1nnc(SCC(=O)NCCc2ccccc2)n1-c1ccc(F)cc1 | -2.41% (inactive)
CCCOc1ccccc1C1CC(=O)Nc2cc3c(cc21)OCCO3 (stereo unspecified) | -16.2% (inactive)
COc1cc(C#Cc2c(-c3cncn3C)n(C)c3ccc(-c4ccc(OC)nc4)cc23)cc(OC)c1 | -10% (inactive)
O=C(c1n[nH]c(=O)c2ccccc12)N1CCN(C2c3ccccc3-c3ccccc32)CC1 | -7.71% (inactive)
Cn1cc(CN(CCO)Cc2cccs2)c(-c2cccc(Cl)c2)n1 | -1.41% (inactive)
Cc1noc(C)c1COC(=O)[C@@H](NC(=O)c1ccccc1)C(C)C | 2.94% (inactive)
COc1ccc(CN(C(=O)CSc2nnc(-c3ccc(F)cc3)o2)c2ccc(F)cc2)cc1 | -3.67% (inactive)
Fc1ccccc1N1CCN(Cc2nc(-c3ccccc3)no2)CC1 | -9.95% (inactive)
O=C(Nc1cc2c3c(c1)C1CCCC1CN3CC1CCCC21)c1ccc([N+](=O)[O-])cc1 (stereo unspecified) | -8.21% (inactive)
CCCCC[C@H]1CN(Cc2ccc(OC)cc2)C(=O)[C@@H]1CC(=O)NCc1ccccc1 | -12.3% (inactive)
Cc1ccc(CS(=O)(=O)c2ncc(Cl)c(C(=O)Nc3nnc(C)s3)n2)cc1 | -16% (inactive)
CSc1nnc(NC(=O)c2nc(S(=O)(=O)Cc3ccccc3F)ncc2Cl)s1 | -11% (inactive)
CCn1c(=O)c(C(=O)Nc2nc3ccccc3[nH]2)c(O)c2ccccc21 | 1.78% (inactive)
CCOC(=O)Cn1c(S(=O)(=O)Cc2ccccc2Cl)nc(-c2ccccc2)c1-c1ccccc1 | -12.6% (inactive)
CCOC(=O)Cn1c(=O)c(-c2cc(Br)ccc2N)nc2ccccc21 | -8.59% (inactive)
CCOC(=O)c1c(C)[nH]c(C)c1C(=O)CSc1nc2ccccc2c(=O)n1-c1ccc(CC)cc1 | -19.7% (inactive)
CCOC(=O)c1cccc(NC2c3ccccc3C(=O)N2Cc2ccco2)c1 (stereo unspecified) | -2.92% (inactive)
CSc1nnc(-c2ccco2)n1-c1ccccc1 | 0.586% (inactive)
CCC(C)c1ccc(S(=O)(=O)N2CCN(C(=O)c3ccc(Cl)c(S(=O)(=O)N4CCOCC4)c3)CC2)cc1 (stereo unspecified) | -13.9% (inactive)
CCCCCCC#Cc1ccc2c(c1)COc1c3ccccc3nn1-2 | -0.219% (inactive)
O=C(O)C1(Nc2ccccc2Cl)CCCC1 | -3.18% (inactive)
Cc1ccn2cc(-c3ccc(O)c(O)c3)nc2c1 | 0.075% (inactive)
Cc1ccc(-c2cn3cc(C)ccc3n2)cc1 | -9.81% (inactive)
COC(=O)C12OCC34C(CC5C(C)=C(O)C(=O)CC5(C)C3C(O)C1O)OC(=O)C(OC(=O)C=C(C)C)C24 (stereo unspecified) | 0.417% (inactive)

Compound | activity change, negative = cytotoxicity
O=C(NCCCn1ccnc1)C(=O)NCC1OCCCN1S(=O)(=O)c1ccccc1 (stereo unspecified) | 3.35% (inactive)
CC(C)c1c(O)c2c(n(-c3ccccc3)c1=O)CCCC2 | 5.24% (inactive)
Cc1ccc(NC(=O)c2cc3ccccc3oc2=O)cc1S(=O)(=O)N(C)C | -2.4% (inactive)
O=C1CCc2cccc(O)c2N1 | 3.06% (inactive)
Cc1ccc(Cn2ccc(NC(=O)c3nn(C)cc3[N+](=O)[O-])n2)cc1 | -12.5% (inactive)
Cc1ccc(C(=O)Nc2cnc3ccccc3c2)cc1 | -4.82% (inactive)
COC(=O)c1ccccc1NC(=S)N(Cc1ccc2c(c1)OCO2)Cc1cc2cc(OC)ccc2[nH]c1=O | -10.8% (inactive)
CC(C)c1nnc(NC(=O)c2nc(S(=O)(=O)Cc3ccc(F)cc3)ncc2Cl)s1 | -7.09% (inactive)
COCc1nn2c(N)c(C#N)cnc2c1-c1ccccc1 | 0.007% (inactive)
C=CCOc1nc2c(c(=O)n(C)c(=O)n2C)n1Cc1ccc(Cl)cc1 | -6.18% (inactive)
COc1ccc(CCNC(=O)CCC(=O)N2CCOc3ccc(Cl)cc32)cc1OC | -4.82% (inactive)
CCOC(=O)N1CCN(CC(c2ccccc2)c2ccccc2)CC1 | -2.51% (inactive)
COc1ccccc1NC(=O)Cn1cc(C(=O)C2CC2)c2ccccc21 | -17.6% (inactive)
CCC(CC)CN1C(N(C)C)=NC[C@@H]1CC(C)C | -2.51% (inactive)
CCOC(=O)C1CCCN(S(=O)(=O)c2ccc(S(=O)(=O)N3CCCC3)cc2)C1 (stereo unspecified) | -6.66% (inactive)
CN(CC(=O)NCc1ccc2c(c1)OCO2)S(=O)(=O)c1ccc(Br)s1 | 11.1% (inactive)
Cc1cccc(CCN2C(N(C)C)=NC[C@@H]2CC(C)C)c1 | -11.9% (inactive)
O=C1C=C(N2CCOCC2)c2ccccc2C1=O | -0.716% (inactive)
COc1cc(OC)c(OC)cc1/C=C1\CC(C)C/C(=C\c2cc(OC)c(OC)cc2OC)C1=O (stereo unspecified) | 9.81% (inactive)
Cc1ccc(C)c(S(=O)(=O)Nc2ccc(-n3cnnn3)cc2)c1 | -0.783% (inactive)
CC1(Cc2ccc(OC(F)(F)F)cc2)C(=O)Nc2c(Cl)ccc(Cl)c21 (stereo unspecified) | -0.472% (inactive)
Cc1nn(Cc2c(Cl)cccc2Cl)c(C)c1NC(=O)c1cn(-c2ccccc2)nc1-c1ccccc1 | -1.4% (inactive)
Cc1nn(Cc2noc(C(=O)NC3CCC(C)CC3)n2)c(C)c1Br (stereo unspecified) | -0.596% (inactive)
CCOC(=O)CC1CCCCN1C(=O)c1cc(COc2cccc3cnccc23)on1 (stereo unspecified) | -18.8% (inactive)

Compound | activity change, negative = cytotoxicity
CCCOc1ccc2oc(=O)c3c(c2c1)CCCN3C(=O)CN1CCN(c2ncccn2)CC1 | -4.39% (inactive)
OC(c1ccccc1)C(O)C(c1ccccc1)N1CCCCC1 (stereo unspecified) | -8.45% (inactive)
OCCCNc1cc(-c2ccnc(Nc3cccc(Cl)c3)n2)ccn1 | -19% (inactive)
OCCCNc1nccc(-c2cc(Nc3cccc(Cl)c3)ncn2)n1 | -12% (inactive)
COc1ccc(OC)c(C(c2nnnn2Cc2ccccc2)N2CCN(C3CCCCC3)CC2)c1 (stereo unspecified) | -9.05% (inactive)
O=S(=O)(c1ccc(Cl)cc1)n1ccc2cccnc21 | 0.483% (inactive)
Cc1sc2ncnc(N3CCN(S(=O)(=O)c4ccccc4)CC3)c2c1C | -22.3% (inactive)
O=C(CN1C(=O)C2CCCCC2C1=O)NC1CCCc2ccccc21 (stereo unspecified) | -0.197% (inactive)
CCc1ccc(-n2c(O)c(C=NCCN(CC)CC)c(=O)[nH]c2=O)cc1 | -6.43% (inactive)
CC(C)c1nnc(NC(=O)c2nc(S(=O)(=O)Cc3ccccc3)ncc2Cl)s1 | -6.87% (inactive)
O=C1CC(c2ccccc2)CC(O)=C1C=Nc1cccc(Cl)c1 (stereo unspecified) | -7.86% (inactive)
CC(=O)N1CCN(C(=O)CCc2cc(C(C)(C)C)c(O)c(C(C)(C)C)c2)CC1 | -8.85% (inactive)
COC(=O)[C@@]12CCCCN1[C@H](c1ccc(SC3CCCCC3)c(OC)c1)[C@@H]1C(=O)N(C)C(=O)[C@@H]12 | -9.78% (inactive)
CSc1nnc(NC(=O)c2nc(S(=O)(=O)Cc3cccc(C)c3)ncc2Cl)s1 | -2.96% (inactive)
CCSc1nnc(NC(=O)c2nc(S(=O)(=O)Cc3ccc(F)cc3)ncc2Cl)s1 | -8.21% (inactive)
Cc1ccc(CS(=O)(=O)c2ncc(Cl)c(C(=O)Nc3nnc(C(C)C)s3)n2)cc1 | -10.4% (inactive)
CC(C)(C)[C@@H]1COC(=O)[C@@H](NC(=O)OCC2c3ccccc3-c3ccccc32)C/C=C\C[C@@H](CC(=O)NCCO)C(=O)N1 | -18.4% (inactive)
C[C@H]1COC(=O)[C@H](NC(=O)OCC2c3ccccc3-c3ccccc32)C/C=C\C[C@H](CC(=O)N(CCO)Cc2ccccc2)C(=O)N1 | -2.09% (inactive)
O=C(CN1C(=O)c2ccccc2S1(=O)=O)c1ccc2c(c1)OCCCO2 | 4.26% (inactive)
COC(=O)[C@@]12CCCN1[C@H](c1ccc(-c3ccc(OC)cc3)cc1)[C@@H]1C(=O)N(C)C(=O)[C@@H]12 | -1.78% (inactive)
O=C1/C(=C/c2ccccn2)SC(=S)N1Nc1ncc(C(F)(F)F)cc1Cl | -1.16% (inactive)
COc1cc(NC(=O)COc2cccc3c2OC(C)(C)C3)cc(OC)c1OC | -10.7% (inactive)
CCOC(=O)c1c(C)[nH]c(C(=O)COC(=O)[C@H](C)N2C(=O)C3CCCCC3C2=O)c1C (stereo partly specified) | -1.04% (inactive)
CCOc1ccc(NS(=O)(=O)c2cc(C(=O)NCCN3CCOCC3)ccc2C)cc1 | -2.87% (inactive)

Compound | activity change, negative = cytotoxicity
Cc1c(C(=O)N(Cc2cccc(Br)c2)C2CCS(=O)(=O)C2)oc2ccccc12 (stereo unspecified) | -1.47% (inactive)
CC1CCN(C(=O)c2ccc(N3C(=O)C4CCC(C)CC4C3=O)cc2)CC1 (stereo unspecified) | 3.34% (inactive)
Cc1c(CCOC(=O)CC23CC4CC(CC(C4)C2)C3)sc[n+]1CC(=O)c1ccc(Br)cc1 | -13.8% (inactive)
COc1ccccc1-n1cc([C@@H]2C[C@H]3CN(c4ccccc4)C(=O)[C@]34CCCN24)cn1 | -18.9% (inactive)
O=C(NNc1ccccc1)C(=O)NNS(=O)(=O)c1ccc(CCCl)cc1 | -6.66% (inactive)
O=C(CN1C(=O)c2ccccc2S1(=O)=O)c1ccc(Cl)cc1Cl | -5.75% (inactive)
NC(=O)NC(CC(=O)NCCc1ccccn1)c1ccccc1Cl (stereo unspecified) | -2.86% (inactive)
CC1(C)CC(=O)c2c(nc(SCC(=O)Nc3nsc(-c4ccccc4)n3)c(C#N)c2-c2ccccc2)C1 | -5.76% (inactive)
CNS(=O)(=O)c1cccc(C(=O)OCc2cc(C(C)=O)ccc2OC)c1 | 0.463% (inactive)
CCN1C(=O)[C@H]2[C@@H](c3ccc(-c4ccc(OC)cc4)cc3)N3CCC[C@@]3(C(=O)OC)[C@H]2C1=O | -3.76% (inactive)
Cc1ccc(S(=O)(=O)CCC(=O)OCC(=O)Nc2cc(S(=O)(=O)N3CCOCC3)ccc2C)cc1 | 3.15% (inactive)
CNC(=O)c1nnsc1S(=O)c1ccc(Cl)cc1 (stereo unspecified) | -3.14% [at 16 µM] (inactive)
COCCn1c(SCC(=O)/C=C2\N(C)c3ccccc3C2(C)C)nnc1-c1ccncc1 | -22% (inactive)
O=C1NCCOC(=O)[C@@H](Cc2ccc(F)cc2)CC/C=C/C[C@@H]1CC(=O)N(CCO)Cc1ccccc1 | -6.06% (inactive)
COc1c(CC=C(C)C)cc(C2CC(=O)c3c(O)cc(O)cc3O2)cc1CC=C(C)C (stereo unspecified) | -9.16% (inactive)
Cc1cc(=O)oc2c3c(cc(OCC(=O)Nc4ccc(CCO)cc4)c12)OC(C)(C)CC3 | -4.82% (inactive)
O=C(Nc1cc(F)ccc1F)N1CCN(c2ccnc3cc(Cl)ccc23)CC1 | -17% (inactive)
COc1ccccc1-n1ccnc(SCC(=O)NCc2ccccc2Cl)c1=O | -8.69% (inactive)
Cc1ccc(S(=O)(=O)NCCc2cc3ccc(C)cc3[nH]c2=O)cc1 | -9.09% (inactive)
CC[C@H](C)C(=O)O[C@H]1C[C@@H](C)C=C2C=C[C@H](C)[C@H](CC[C@@H]3C[C@@H](O)CC(=O)O3)[C@H]21 | -15.4% (inactive)
COc1ccc(S(=O)(=O)N2CCN(c3cc(-c4ccccc4)nc4ncnn34)CC2)cc1 | 5.43% (inactive)
O=C(CSc1ccccn1)Nc1nonc1[N+](=O)[O-] | -17.3% (inactive)
C=CC[C@H](CC(=O)N(CCO)Cc1ccccc1)C(=O)NC[C@H](OC(=O)[C@@H](CC=C)Cc1ccc(F)cc1)c1ccccc1 | -4.46% (inactive)
C=CCC[C@H](Cc1ccc(F)cc1)C(=O)OC[C@H](Cc1c[nH]c2ccccc12)NC(=O)[C@H](CC=C)CC(=O)N(CCO)Cc1ccccc1 | -9.68% (inactive)
